Experimental data from PubChem BioAssay (NCI).
“And” between values parts separate entries of the source, which are not always exact repeats. Equal entries are not always repeated. The panel holds about 79,000 compounds, 15% with a hit somewhere; the sample as a whole holds those more often. Unmarked numbers belong to inactive results. The source made the active and inactive calls. Rule as the data show it: active = growth inhibition above about 70%; inactive = the rest.

Test: NCI Yeast Anticancer Drug Screen. Data for the rad50 strain (AID 155);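 also: 0% = growth of vehicle-only cultures of the same strain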
Conditions: S. cerevisiae rad50 strain growth inhibition, stronger effect = higher value
Experimental: Growth inhibition of yeast strains with defined genetic alterations is measured as a screen for potential anti-cancer activity. Selected strains with alterations in DNA damage repair or cell cycle control were exposed to compounds and growth inhibition was measured relative to vehicle treated controls. The strain used in this assay is rad50

[1] = at 5.0 µM (retest, dose inferred, filed as 0.5)
[2] = at 50.0 µM (retest, dose inferred, filed as 5.0)

S=c1[nH]c2c(Cl)c(Cl)c(Cl)c(Cl)c2[nH]1
growth inhibition (at 1.2 µM): -5%
growth inhibition (at 3.7 µM): -2%
growth inhibition [1]: 33%
growth inhibition (at 11.0 µM): 59%
growth inhibition (at 33.0 µM): 98% (active)
growth inhibition [2]: 92% (active)
growth inhibition (at 50.0 µM): 90% (active)
growth inhibition (at 100.0 µM): 96% (active)

CCN(CC)CC(O)c1cc(-c2ccc(Cl)cc2)nc2c(-c3ccccc3)cccc12 (stereo not given)
growth inhibition (at 1.2 µM): 1%
growth inhibition (at 3.7 µM): 6%
growth inhibition [1]: 48%
growth inhibition (at 11.0 µM): 98% (active)
growth inhibition (at 33.0 µM): 98% (active)
growth inhibition [2]: 94% (active)
growth inhibition (at 50.0 µM): 94.7% (active)
growth inhibition (at 100.0 µM): 93% (active)

CCOC(=O)Nc1ccc2c(c1)Cc1ccccc1-2
growth inhibition (at 1.2 µM): -15%
growth inhibition (at 3.7 µM): -14%
growth inhibition [1]: 4%
growth inhibition (at 11.0 µM): -23%
growth inhibition (at 33.0 µM): -22%
growth inhibition [2]: 2%
growth inhibition (at 50.0 µM): -9.4%
growth inhibition (at 100.0 µM): -9%

O=C1NC(c2c(Cl)cccc2Cl)Nc2ccccc21 (stereo not given)
growth inhibition (at 1.2 µM): 12%
growth inhibition (at 3.7 µM): 4%
growth inhibition [1]: 86% (active)
growth inhibition (at 11.0 µM): 10%
growth inhibition (at 33.0 µM): 72% (active)
growth inhibition [2]: 100% (active)
growth inhibition (at 50.0 µM): 83.7% (active)
growth inhibition (at 100.0 µM): 91% (active)

CC(=O)C1=C(O)C2(C)c3c(O)c(C)c(O)c(C(C)=O)c3OC2(Sc2ccccc2)CC1=O (stereo not given)
growth inhibition (at 1.2 µM): 20%
growth inhibition (at 3.7 µM): 20%
growth inhibition [1]: -15%
growth inhibition (at 11.0 µM): 36%
growth inhibition (at 33.0 µM): 53%
growth inhibition [2]: 85% (active)
growth inhibition (at 50.0 µM): 63% and 7.1%
growth inhibition (at 100.0 µM): 83% (active)
